# Reference: ChEMBL document CHEMBL3988442, “University of Dundee, Small-Polar-MMV Screening Library” (2021)
# Tests used:
# [1] = molecular target: T1, Aspartate--tRNA(Asp/Asn) ligase (Mycobacterium tuberculosis (strain ATCC 25618 / H37Rv)) (UniProt P9WFW3); assay: Assay for Asp RNA synthetase-1 from Mycobacterium tuberculosis; assay type: functional; parameters: scale not given: direction of the effect not stated beside the values; conditions: 30 µM; also: in the data most compounds retested in dose-response had high values
# T1 sequence (whole entry): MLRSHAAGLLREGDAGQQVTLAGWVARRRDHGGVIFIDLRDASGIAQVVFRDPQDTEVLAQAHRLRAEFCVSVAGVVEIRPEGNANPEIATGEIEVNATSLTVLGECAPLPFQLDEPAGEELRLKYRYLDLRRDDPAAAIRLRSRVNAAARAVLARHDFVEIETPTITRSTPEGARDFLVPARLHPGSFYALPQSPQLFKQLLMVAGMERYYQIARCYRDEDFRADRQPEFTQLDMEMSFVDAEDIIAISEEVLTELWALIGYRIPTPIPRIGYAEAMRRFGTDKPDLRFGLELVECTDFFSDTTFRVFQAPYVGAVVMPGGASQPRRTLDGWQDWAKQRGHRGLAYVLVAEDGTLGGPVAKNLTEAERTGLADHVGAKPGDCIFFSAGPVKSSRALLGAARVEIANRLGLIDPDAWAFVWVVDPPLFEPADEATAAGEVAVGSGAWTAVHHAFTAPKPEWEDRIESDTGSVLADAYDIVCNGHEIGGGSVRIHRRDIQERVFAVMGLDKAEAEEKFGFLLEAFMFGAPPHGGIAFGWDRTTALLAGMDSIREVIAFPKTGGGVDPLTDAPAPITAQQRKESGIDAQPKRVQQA
# [2] = molecular target: Shiga toxin 2 (Escherichia coli O157:H7) (UniProt P09385+P09386); assay: E. coli 0.157:H7 Shiga Toxin SOP - stx2 screening assay; assay type: functional; parameters: scale not given: direction of the effect not stated beside the values; conditions: 30 µM
Structure (SMILES),Percent Effect [1],Percent Effect [2]
Cc1csc(N2CCN(CC(=O)Nc3nncs3)CC2C)n1 (stereo not drawn),-3.09%,3.44%
O=C(NCc1cc[nH]n1)NCC(O)COc1cccc(F)c1 (stereo not drawn),1.72%,-40%
CSCCC(=O)N1CCC(Oc2cc(C)ccc2F)(C(=O)O)CC1,-1.34%,-3.19%
Cc1ccc(NC2CCN(C(=O)c3cccc(F)c3F)CC2)nn1,-4.5%,-17%
Cc1cc(NC(=O)CCN2CCCC2Cn2cncn2)no1 (stereo not drawn),-2.02%,-32.1%
O=C(c1cccs1)N1CCC(O)(CN2CCc3ccccc3C2)C1 (stereo not drawn),-5.2%,-25.3%
CCc1noc(C(C)N(C)CC(=O)Nc2ccc(C)cc2)n1 (stereo not drawn),1.52%,-3.18%
COCCC(=O)N1CCN(CCN(C)C)c2ncccc2C1,4.55%,-25.6%
CCOc1nnc(CN2CCC(N(C)Cc3noc(C)n3)C2)s1 (stereo not drawn),5.37%,24.4%
Cc1cc(C)c(OCC(=O)NS(=O)(=O)c2c(C)noc2C)c(C)c1,-3.08%,21.6%
CN(Cc1nccs1)c1nc(-c2ccccn2)nc2c1CCNCC2,2.26%,-12.4%
Cc1[nH]ncc1CCCNC(=O)Nc1ccc(C#N)cc1,0.993%,-61.3%
CC(C)c1cc(N2CCN(c3ccc(O)cc3)CC2)n2nccc2n1,-1.38%,15%
Cc1nn(CC(C)C)c(N(C)C)c1CNCc1cccc2c1OCO2,1.9%,20.6%
CCCN(CCO)C(=O)C1CCC(=O)N(CCc2ccc(Cl)cc2)C1 (stereo not drawn),-4.04%,18%
CCC(CNC(=O)c1cc(OC)ccc1Br)N1CCc2ccccc2C1 (stereo not drawn),4.47%,9.68%
Cc1cc(CN2CCC(CNC(=O)c3nccc4ccccc34)C2)[nH]n1 (stereo not drawn),8.37%,-22.4%
CC(C)NC(=O)C1CN(C(=O)c2ccco2)CC12CCOCC2 (stereo not drawn),9.32%,1.11%
CCc1cnc(CN(C(C)=O)C2CCN(CCS(C)(=O)=O)C2)o1 (stereo not drawn),-3.9%,-0.798%
O=C(CC1CCCC1)N1C[C@@H]2CCN(c3cccnc3)C[C@@H]2C1,2%,-5.1%
CC1=N[C@@]2(CC[C@@H]3CN(Cc4ccccc4F)C[C@@H]32)C(=O)N1CC1CC1,-6.8%,-2.95%
CC(=O)N(Cc1noc(C2CC2)n1)C1CCN(Cc2nccn2C)C1 (stereo not drawn),-4.37%,12.9%
O=C(NCc1cncc2c1CCN(Cc1cccc(F)c1)C2)C1CC1,1.78%,-32.2%
Cc1ncccc1CNCC1CCN(CC(O)c2ccccc2)CC1 (stereo not drawn),0.218%,-34.9%
COc1ccc2c(c1)CC(NC(=O)NCc1cccs1)CO2 (stereo not drawn),-4.82%,-8.88%

Structure (SMILES),Percent Effect [1],Percent Effect [2]
CC(C)NC(=O)N1CCN(S(=O)(=O)C2CC2)CC2(CC(=O)N(C)C2)C1 (stereo not drawn),-1.56%,-20.5%
CC(O)CN1CCN(C(=O)CN(C)c2ccc(Cl)cn2)CC1 (stereo not drawn),0.546%,-10.6%
CC(C)c1n[nH]c(C2CN(C(=O)CCCn3cccn3)CCO2)n1 (stereo not drawn),-2.62%,-10.6%
CNC(=O)[C@@]12CCO[C@@H]1CCN(Cc1scnc1C)C2,-0.714%,-2.91%
Cc1ccc(C2CSCCN2C(=O)c2ccc(C(N)=O)cc2)o1 (stereo not drawn),-1.11%,8.19%
COc1cc(C2CC(=O)Oc3cc(C)[nH]c(=O)c32)ccc1OC(F)F (stereo not drawn),-4.59%,-43.6%
CS(=O)(=O)N1CCC(c2nnc3ccc(C(=O)N4CCCC4)cn23)C1 (stereo not drawn),2%,-10.4%
COc1ccc2c(c1)C1(CCN(Cc3ccncc3)CC1)N(C)CC2,2.26%,-1.38%
CC(C)c1nnc(NC(=O)NCc2ccnc(N(C)C)c2)s1,-3.25%,-21.8%
CC1CCCN(C(=O)CCc2cccnc2)C1 (stereo not drawn),-4.28%,-0.0678%
O=C1COc2ccc(C(=O)NS(=O)(=O)c3ccc(F)cc3F)cc2N1,0.0843%,17.8%
COc1ccc(NC(C)C(=O)N2CCN(c3ncccn3)CC2)cn1 (stereo not drawn),-4.63%,5.46%
NC(=O)c1ccc2c(c1)nc1n2CCN(Cc2ccco2)C1,6.41%,-31.5%
O=C(Cn1cc(C(=O)O)ccc1=O)NCc1ccc(F)c(Cl)c1,3.08%,-51.8%
CN(C)C(=O)N1CCc2c(nnn2C)C1COCc1ccccc1 (stereo not drawn),1.92%,-16.6%
Cc1ccc2c(c1)C1(CCNCC1)CN2C(=O)CN(C)C,-0.657%,6.1%
Cc1nc(CN2CCC3(CC2)NC(=O)CC3c2ccccc2)cs1 (stereo not drawn),-5.35%,7.78%
OC(CNCCn1cccn1)c1ccc2c(c1)OCCO2 (stereo not drawn),-4.48%,3.64%
COc1ccc(CNC(C)c2ccc3[nH]c(=O)[nH]c3c2)cc1 (stereo not drawn),2.66%,-13.7%
N#Cc1ccc(OCCOc2ccccc2C(=O)N2CCOCC2)cc1,8.62%,-58.2%
CC(=O)NCCc1ccc(S(=O)(=O)N(CC(C)C)C(C)C)s1,7.1%,-42.2%
CCc1nnc2n1CC(CNCc1ccncc1)CC2 (stereo not drawn),-3.51%,-13.5%
Cc1cc(CN2CCN(C(=O)NCc3nc(C)cs3)CC2)on1,2.33%,27.5%
Cc1csc(N2CCN(Cc3ccccn3)CC2C)n1 (stereo not drawn),6.41%,-0.687%
O=C(c1ccc[nH]1)N1CCn2cc(CN3CCCC3)nc2C1,-2.37%,0.78%

Structure (SMILES),Percent Effect [1],Percent Effect [2]
CC(C)c1cc(CNC(=O)N2CCC(Cc3cnn(C)c3)C2)on1 (stereo not drawn),-3.72%,11%
CC1=Nc2c(c(=O)[nH]n2C(C)C)C(c2ccccc2)S1 (stereo not drawn),1.45%,1.24%
CC(C)c1n[nH]c(C2CN(C(=O)C3=COCC3)CCO2)n1 (stereo not drawn),-3.88%,17.2%
CCN(c1ccc(C(=O)N2CCCC(C)C2)cc1)S(=O)(=O)CC (stereo not drawn),-3.34%,-10.8%
CC1CCN(S(=O)(=O)NCc2ccccc2Cn2cncn2)CC1,-6.51%,4.16%
CC(C)S(=O)(=O)N1CCC(c2cc3n(n2)[C@@H](C(F)(F)F)C[C@@H](C)N3)C1 (stereo partly drawn),-2.54%,-27.2%
O=C1CC2(CCCCN2C(=O)c2ccsc2)CN1CC1CC1 (stereo not drawn),-2.94%,-8.01%
CC(C)n1c(=O)nc2n1C(=O)N(c1ccccc1)C2,2.04%,0.0543%
Cc1n[nH]c(C2CN(C(=O)CCc3ccsc3)CCO2)n1 (stereo not drawn),3.08%,-2.19%
Cn1cc(CN(Cc2ccccc2)CC(O)c2cccs2)cn1 (stereo not drawn),0.353%,9.88%
c1ccc(COC2CCN(c3cncc(-n4cccn4)n3)CC2)cc1,-3.76%,-38.3%
Cc1cc(CN2CCCC2c2noc(C)n2)no1 (stereo not drawn),-5.01%,-5.29%
CCc1csc(C2CCCN(C(=O)C3=NN(CC)C(=O)CC3)C2)n1 (stereo not drawn),-5.86%,-21.6%
CCN(CC)C(=O)CCNC(=O)N1CCC(c2ccccc2)C1 (stereo not drawn),-1.42%,-20.3%
Cc1nccn1-c1cccc(C2CCCN(C3CCCCC3)C2)n1 (stereo not drawn),-3.11%,-8.84%
CC(C)NC(=O)N1CC[C@@H]2CN(Cc3ccccc3)S(=O)(=O)[C@@H]2CC1,-3.29%,-5.27%
Cc1nc(COc2cccc(C#N)c2)no1,-0.618%,0.222%
CCOc1ncccc1NC(=O)c1sccc1C,-0.501%,-11.1%
CN1[C@H](CN2CCCC2)C[C@@H]2CN(C(=O)Cc3cccs3)CC[C@@H]21,3.89%,-16%
CCN1CCC2(CC1)CC(NC(=O)N(C)C)c1cc(C)ccc12 (stereo not drawn),2.85%,-28.6%
O=C1CN(Cc2ccc(-c3ccccc3C(=O)O)cc2)CCN1,5.6%,43.1%
COc1cccc(N2CCN(CC(O)c3cc(C)ccc3C)CC2)c1 (stereo not drawn),9.16%,-19.7%
Cc1ccc(NC(=O)N2CCN(Cc3noc(C4CC4)n3)CC2)cc1,-2.14%,-9.31%
CCCN(CC)C(=O)c1cc2c(c3ccccc3n2C)n1C(=O)N(C)C,6.03%,2.44%
